Records with an inconclusive call do not appear. Active and inactive are the calls of the source. The call rests on the fitted dose curve; in most records, active means well fitted activation curve with a large enough effect; inconclusive means small, poorly fitted or top-dose-only effect; inactive means flat fitted curve, though single readings scatter.
Biological target: D(1A) dopamine receptor (Homo sapiens) (UniProt P21728)
Assay: HTS Assay for Allosteric Agonists of the Human D1 Dopamine Receptor: Primary Screen for Agonists (AID 488981); further: 0% is about no effect
Details: Inducible HEK293 T-REx D1 cells, calcium-flux fluorescence, 180 s kinetic; series mostly up to 41.8 µM; activation: at the top concentration
From the text: Dopamine receptors (DARs) are involved in the etiology and/or therapy of a number of neuropsychiatric and endocrine disorders. For instance, all receptor-based antiparkinsonian drugs work via stimulating the […] DAR subtype whereas all FDA-approved antipsychotic agents are antagonists of this receptor. […] There are three different types of allosteric modulators that we are seeking, two of which will stimulate or augment receptor signaling, allosteric agonists and potentiators, while the third, allosteric antagonists, will attenuate receptor signaling. The present primary screening assay measures compound agonism by tracking calcium flux in a […], inducible Hek293 Trex D1 cell line.
Freshly passaged cells are plated in 1536 well black, clear bottom plates at a density of 4000 cells/well in 3 ul of complete media containing 1x tetracycline inducer. After an overnight incubation at 30 C in 5% CO2, cells are loaded with 2 ul of the no wash Calcium Assay Kit (ABD Bioquest) and incubated at room temperature for 30 to 90 minutes. A 10 cycle (1 second/cycle) baseline measurement is taken and then the FDSS online 1536 pintool delivers 23 nl of compound library (as well as dopamine controls) to the plate. The plate is measured for kinetically at 1 cycle/sec for 180 seconds and is considered to be the agonist portion of the assay (eg, compounds which activate a positive calcium response during this portion are flagged as potential agonists). Following the 180 second read, 1 ul of an EC20 of dopamine is delivered by an onboard pipette head. Measurements are taken kinetically for an additional 180 seconds.

Sequence of D(1A) dopamine receptor (Homo sapiens) (P21728 whole entry, looked up): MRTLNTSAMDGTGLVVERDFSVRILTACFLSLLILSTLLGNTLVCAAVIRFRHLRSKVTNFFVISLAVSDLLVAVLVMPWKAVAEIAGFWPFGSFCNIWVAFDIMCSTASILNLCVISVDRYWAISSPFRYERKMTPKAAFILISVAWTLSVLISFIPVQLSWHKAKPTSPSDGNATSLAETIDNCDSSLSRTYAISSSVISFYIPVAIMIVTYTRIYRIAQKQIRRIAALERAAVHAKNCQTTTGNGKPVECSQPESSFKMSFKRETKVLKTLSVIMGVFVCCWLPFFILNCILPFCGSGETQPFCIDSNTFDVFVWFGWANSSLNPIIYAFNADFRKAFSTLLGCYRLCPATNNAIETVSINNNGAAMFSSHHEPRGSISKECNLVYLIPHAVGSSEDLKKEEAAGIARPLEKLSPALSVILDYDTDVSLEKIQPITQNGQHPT

Row | Structure (SMILES) | activation
1 | Clc1nccc2c1ccc1ccccc12 | 4.81% (inactive)
2 | C=C1C(=O)O[C@@H]2[C@H]3O[C@]3(C)CCC=C(C)CC[C@@H]12 | -0.423% (inactive)
3 | CC(=O)NCCc1c[nH]c2ccc(O)cc12 | -1% (inactive)
4 | C[C@@]1(C2CCCC2)Cc2cc(OCC(=O)O)c(Cl)c(Cl)c2C1=O | -0.952% (inactive)
5 | N=C(N)c1ccccc1 | -0.952% (inactive)
6 | COc1cc(C(O)CO)ccc1O (stereo not given) | 0.317% (inactive)
7 | CN(C)CCC(c1ccc(Br)cc1)c1ccccn1 (stereo not given) | 1.96% (inactive)
8 | COc1ccc(-c2ccc(N)[n+](CCCC(=O)O)n2)cc1 | -0.476% (inactive)
9 | Nc1ccc(N2C(=O)c3ccccc3C2=O)c(Cl)c1 | -0.688% (inactive)
10 | CC(C)Cn1c(=O)n(C)c(=O)c2[nH]cnc21 | -0.159% (inactive)
11 | CC(N)=O | -1.37% (inactive)
12 | O=c1onc2n1-c1cc(Br)ccc1OC2 | 0% (inactive)
13 | S=C(S)N1CCCC1 | -0.846% (inactive)
14 | Cn1ccnc1 | 0.159% (inactive)
15 | NC(N)=NC(N)=Nc1ccccc1 | -0.211% (inactive)
16 | CN(C)CCCc1cc(C(=O)Nc2ccc(-c3ccncc3)cc2)ccc1O | 2.38% (inactive)
17 | CC(/C=C/c1cccc(Oc2ccc(F)cc2)c1)N(O)C(N)=O (stereo not given) | 11.8% (inactive)
18 | CC(N)=NCCCC[C@@H](N)C(=O)O | -0.529% (inactive)
19 | NCCCNCCCCNCCCN | -0.952% (inactive)
20 | CSC(N)=NCCC[C@H](N)C(=O)O | -0.582% (inactive)

Row | Structure (SMILES) | activation
21 | CCCCOC(=O)NS(=O)(=O)c1sc(CC(C)C)cc1-c1ccc(Cn2c(CC)nc3c(C)cc(C)nc32)cc1 | 3.91% (inactive)
22 | C#CC(N)CCC(=O)O (stereo not given) | -0.476% (inactive)
23 | c1ccc(C2CN3CCSC3=N2)cc1 (stereo not given) | -0.74% (inactive)
24 | N#Cc1cc2nc(O)c(O)nc2cc1[N+](=O)[O-] | 0.0529% (inactive)
25 | NCC(O)(CS(=O)(=O)O)c1ccc(Cl)cc1 (stereo not given) | 0.952% (inactive)
26 | CC(N)(C(=O)O)c1ccc(C(=O)O)cc1 (stereo not given) | -1.22% (inactive)
27 | COc1cccc(OC)c1OCCNCC1CSc2ccccc2O1 (stereo not given) | 2.7% (inactive)
28 | CN(C)C(=O)/N=N/C(=O)N(C)C | -0.476% (inactive)
29 | N=C(N)SCCN | -1.27% (inactive)
30 | COCc1nc2c([nH]1)c(=O)n(C)c(=O)n2CC(C)C | -0.529% (inactive)
31 | CCCCCCCCCC[Si](C)(C)CCC(=O)NC(Cc1ccc(C)cc1)c1ccccc1 (stereo not given) | 0.688% (inactive)
32 | Cn1c(=O)c2[nH]c(C3CCCC3)nc2n(C)c1=O | -1.37% (inactive)
33 | Cc1nc(N=Nc2ccc(C(=O)O)cc2)c(COP(=O)(O)O)c(C=O)c1O | -0.423% (inactive)
34 | O=C(O)C1CCCNC1 (stereo not given) | -0.899% (inactive)
35 | O=S(=O)(c1cccc2c(Cl)cccc12)N1CCCNCC1 | 18.9% (inactive)
36 | NC(=O)c1ccccc1 | -0.264% (inactive)
37 | CC(O)C(O)[C@H]1CNc2nc(N)[nH]c(=O)c2N1 (stereo not given in full) | 5.92% (inactive)
38 | CC1=C(/C=C/C(C)=C/C=C/C(C)=C\C(=O)O)C(C)(C)CCC1 | 0.476% (inactive)
39 | COc1cc(C(O)C(=O)O)ccc1O (stereo not given) | -1.8% (inactive)
40 | NC(=Nc1ccccc1)NC(=O)c1nc(Cl)c(N)nc1N | 0.846% (inactive)

— PubChem BioAssay (NCATS)
